Screening results as filed in PubChem.
Most compounds without a hit are left out; they make up all but 19% or so of the library.
HT1080NT lethal = kills 2HG-producing HT-1080-NT fibrosarcoma cells; HT-1080-NT fibrosarcoma viability, CellTiter-Glo ATP luminescence, 48 h; Potency, µM (series often up to 46.1 µM), inactives show top-dose activity, negative = less viability, usual class: cytotoxic; 360,000 tested, 1.6% active; AID 686970;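 note: NT is the 2HG producing partner of a matched IDH1 knockdown line; potency is the fitted concentration of half-maximal effect; 0% = DMSO-treated cells and -100% = media-only wells without cells; nearly all actives have a fitted effect of over 55% in size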
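HT-1080-NT; 750 cells/well; 5% FBS RPMI; 48 h compound, 37 degrees C; CellTiter-Glo luminescence; curve fitting and curve-class assignment.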
IL1B secr inh = inflammasome signaling inhibition, IL-1 beta readout | THP-1 LPS/ATP IL-1B secretion, AlphaLISA, 16 h; stronger effect = lower value | activity change, % at 57.5 µM | 360,000 tested, 4.7% active; in the data active = activity change below about -50%; inconclusive = mostly about -30% to -49%
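THP-1 cells pretreated 1 hr with compounds (up to 57.5 uM final), then stimulated with LPS (250 ng/mL final) plus ATP (1.25 mM final); secreted IL-1B measured by AlphaLISA after 16 hr, decreased signal indicating inhibition.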
ELG1 repair inh = inhibitors of ELG1-dependent DNA repair in HEK293T cells; HEK293T ELG1-luciferase reporter, luminescence, 16 h; DNA damage induced by 5-fluorouridine; Potency, µM (top dose mostly 46.1 µM), for the others: at the top dose activity change, negative = inhibition, actives largely listed as inhibitors; 330,000 tested, 2.3% active; AID 504467; note: potency is the fitted concentration of half-maximal effect; nearly all actives have a fitted effect of over 55% in size
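Quantitative HTS, concentration-response format. 2,000 cells/well co-treated with 5-fluorouridine and compound, 16 hr in 5% CO2 at 37 °C; ONE-Glo luminescence read after 30 min.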
HT1080 IDH1KD tx = toxicity to HT-1080 IDH1 knockdown cells (counter line); AID 686971; 360,000 tested, 2% active; Potency, µM (titrated, usually from 46.1 µM), inactives show at the highest dose activity, negative = toxicity, usual class: cytotoxic; HT-1080 IDH1 knockdown viability, ATP luminescence, 48 h;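 note: potency is the fitted concentration of half-maximal effect; 0% = DMSO wells and -100% = cell-free medium wells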
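Luminescent ATP read-out (CellTiter-Glo, 10 min at room temperature) after 48 h compound exposure at 37 °C gave viability of IDH1-knockdown HT-1080 cells. Activity was normalised to DMSO and cell-free wells, then fitted as concentration-response curves.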
TDP1 cell noCPT = qHTS for Inhibitors of human tyrosyl-DNA phosphodiesterase 1 (TDP1): qHTS in cells in absence of CPT | 420,000 tested, 15% active | Potency, µM (top dose mostly 46.2 µM), for inactives: top-dose activity change, negative = growth inhibition, most hits filed as inhibitors | DT40 Tdp1-/- hTDP1 cells, no CPT, ATP luminescence, 48 h; note: potency is the fitted concentration of half-maximal effect; nearly all actives have a fitted effect of over 55% in size
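Luminescent ATP content (CellTiter-Glo) served as the growth readout. Knockout chicken DT40 cells expressing human TDP1 were exposed to compounds without camptothecin for a minimum 48 hr at 37 °C.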
DT40 TDP1 CPT = growth inhibition of DT40 Tdp1-/-;hTDP1 cells with camptothecin (screen for TDP1 inhibitors); chicken DT40 Tdp1-/-;hTDP1 cells + 20 nM CPT, ATP luminescence, 48 h; Potency, µM (doses to about 46.2 µM), for the others: top-dose activity change, negative = growth inhibition, hits mostly inhibitors; 420,000 tested, 12% active; AID 686979; note: potency is the fitted concentration of half-maximal effect; nearly all actives have a fitted effect of over 55% in size
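Cell growth measured by CellTiter-Glo luminescence after a minimum 48 h, 37 C compound exposure with 20 nM CPT in Tdp1-knockout DT40 cells stably expressing hTDP1, seeded 400/well; qHTS titration format.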
Numbers without * were called inactive; ? = inconclusive; . = no result given; [ ] = dose if it differs, or a comment. Unless noted, calls come from the whole dose curve; as a rule, active = well fitted curve in the direction sought with a large enough effect; inconclusive = small, poorly fitted or top-dose-only effect, or another doubt; inactive = no such curve, though single readings can be large; an effect the other way counts as inactive or inconclusive. Unless noted, % is set by controls: 0 for no effect and ±100 for the full control effect.

SMILES	HT1080NT lethal	IL1B secr inh	ELG1 repair inh	HT1080 IDH1KD tx	TDP1 cell noCPT	DT40 TDP1 CPT
Cc1cccnc1NCc1ccc(O)c2ncccc12	?	100	11%	?	5.8µM*	4.6µM*
Cc1ccc(OCC(=O)c2cc(C)c(C)cc2C)c([N+](=O)[O-])n1	?	36	?	?	8.2µM*	3.7µM*
Cc1ccc(C)c(CN2C(=O)c3ccccc3S(=O)c3ccc(C(=O)N4CCN(c5ccccc5F)CC4)cc32)c1 (stereo not drawn)	.	.	.	.	1.8µM*	5.8µM*
CCC/C(O)=C1\C(=O)CC(C)(C)CC1=Nc1ccc(OC)cc1	-15%	-20	-6%	-4%	15µM*	?
COc1cccc(C(=O)NC(C)c2nnc3n2CCN(CC=C(C)C)CC3)c1 (stereo not drawn)	.	.	.	.	-19%	-6%
O=C(Nc1ccn(Cc2cccc3ccccc23)n1)c1cccnc1	-19%	-4	?	?	?	?
CC(C)C(=O)c1cc2c(cc1NC(=O)c1ccccc1)OCCO2	0%[9.24 µM]	?	0%	5%	-20%	-3%
c1ccc(CCC2CCCCN2Cc2nc(-c3ccc4c(c3)OCO4)no2)nc1 (stereo not drawn)	-26%	-28	?	-14%	21µM*	16µM*
CC1CC[C@@]23CCC4(C)[C@@]5(C)CCC6C(C)(C)C(=O)CC[C@@]6(C)C5C=C[C@@]4(OC2=O)C3C1C (stereo partly drawn)	.	.	.	.	-8%	-1%
CCOc1ccccc1NC(=O)N1CCc2cc(S(=O)(=O)N3CCC(C)CC3)ccc21	.	.	.	.	-19%	-8%
CCOc1ccccc1NC(=O)CC1C(=O)NCCN1C(=O)c1ccc(F)cc1 (stereo not drawn)	.	.	.	.	5%	-6%
COc1ccc(-n2c(C)cc(C(=O)COC(=O)Cc3n[nH]c(=O)c4ccccc34)c2C)cc1	?	-7	?	?	9.2µM*	12µM*
Cc1cc(N2CCC(C)CC2)nc(NCc2ccccc2)n1	-1%	-90*	?	0%	16µM*	?
COc1cc(/C=N\NC(=O)c2ccc(Cn3nc([N+](=O)[O-])c(Cl)c3C)o2)ccc1O	-21%	-11	?	-25%	?	-5%
C#CCN(C[C@H]1[C@H](OC(=O)NCc2ccco2)[C@H](OC(=O)NCc2ccco2)C[C@H]2C(=O)N(c3ccccc3)C(=O)[C@@H]12)S(=O)(=O)c1ccc(C)cc1	0%	-8	.	16%	?	2%
Cc1nn2cc(-c3cccc(Cl)c3)cnc2c1Cl	0%	14	?	?	15µM*	16µM*
C=CCOc1nc2c(c(=O)n(C)c(=O)n2C)n1Cc1ccccc1Cl	5%[9.24 µM]	3	-14%	?	23µM*	16µM*
CCCCNC(=S)N(CCCO)Cc1cc2cc3c(cc2[nH]c1=O)OCO3	1%	?	.	1%	-13%	-2%
COC(=O)c1ccccc1Oc1nc(Cl)cc(OC)n1	8%	19	8%	1%	26µM*	18µM*
Cc1cccc(N2CCN(C(=O)CCCn3c(=S)[nH]c4cc5c(cc4c3=O)OCO5)CC2)c1C	-9%	-7	10µM*	-4%	?	?
COc1ccccc1/C=C1\SC(=S)N(CCC(=O)N2CCCCC2CCO)C1=O (stereo not drawn)	-4%	?	-8%	-13%	?	16µM*
FC(F)(F)c1nc(N2CCCC2)ncc1-c1nnnn1-c1ccccc1	29%	-19	-17%	-29%	23µM*	16µM*
COc1ccc(C(=O)COC(=O)c2ccc(N(C)C)cc2)cc1	24%	21	-5%	20%	-28%	-8%
O=C1N(Cc2cccc(Cl)c2)C[C@@H]2C[C@@H](c3cccn3-c3nccs3)N3CCC[C@@]123	?	-82*	1%	?	16µM*	?
Clc1ccc(-c2ccc(CNCc3ccccn3)o2)cc1	0%	-6	?	5%	?	?
SMILES	HT1080NT lethal	IL1B secr inh	ELG1 repair inh	HT1080 IDH1KD tx	TDP1 cell noCPT	DT40 TDP1 CPT
O=C(CCNC(=O)c1ccc(Br)cc1)NNC(=O)c1ccccc1	-9%	19	21%	-19%	-6%	1%
COc1ccc(NC(=O)c2ccc(-c3nn(C)c(=O)c4ccccc34)cc2)cc1	0%	0	24%	-17%	3%	3%
Cc1ccc(NC(=O)N2CCCC2C(=O)NCC2CCCO2)cc1 (stereo not drawn)	?	17	-4%	2%	18%	7%
Clc1ccc(/C=N/Nc2nc(Cl)nc3ccccc23)cc1	-8%	15	?	-8%	?	?
CCc1ccc2[nH]c(C(=O)Nc3ccc4c(c3)OCO4)cc2c1	-3%	-19	-28%	?	?	-6%
COCC(=O)N(C)C[C@@H]1Oc2cc(Br)ccc2S(=O)(=O)N([C@H](C)CO)C[C@H]1C	16%	5	.	6%	0%	-1%
COc1cccc(Nc2ncc3nc(-c4ccccc4)c(=O)n(Cc4cccs4)c3n2)c1	.	.	.	.	-16%	-21%
Cc1ccc(CN2CCSc3ccc(C(=O)Nc4ccc(C)cc4)cc32)cc1	.	.	.	.	16µM*	16µM*
CCOC(=O)c1nnn(CC(=O)Nc2cc(C)cc(C)c2)c1C(=O)OCC	.	.	.	.	?	-22%
Cc1ccc(-c2csc(NC(=O)C3=NN(c4ccccc4)C(=O)CC3)n2)cc1	?	0	13µM*	-23%	?	?
Cc1ccc(NC(=O)c2cc3nc(-c4ccc5c(c4)OCO5)cc(C(F)(F)F)n3n2)cc1Cl	.	.	.	.	-9%	-4%
O=[N+]([O-])c1ccc(CS(=O)c2ccccc2)cc1 (stereo not drawn)	1%	12	.	10%	-12%	-11%
CC(=O)N1CCc2cc(S(=O)(=O)C(C)CC(=O)Nc3ccc(OC(F)(F)F)cc3)ccc21 (stereo not drawn)	-8%	20	-3%	-18%	?	21µM*
CCCc1ccc(C(=O)NNc2ccc(F)cc2)cc1	4.1µM*	-11	17%	7.3µM*	-1%	-3%
c1nc(NC2CC2)c2cc(-c3ccoc3)ccc2n1	.	.	.	.	-25%	?
CC(C)CCNC(=O)C1CCN(Cc2cccc(OCc3ccccc3)c2)CC1	?	-57*	?	23µM*	?	-20%
C[C@H]1CCC(=O)N([C@H](CSc2ccc(Br)cc2)Cc2ccccc2)CC1	7%	?	-25%	7%	29µM*	18µM*
COc1ccc(OCCC(=O)OCC(=O)NCCc2ccccc2)cc1	12%	-4	-11%	18%	-19%	12%
CCOC(=O)c1[nH]c2c(c1Cc1ccccc1OC)C(=O)CC(c1ccc(OC)cc1)C2 (stereo not drawn)	.	.	.	.	23µM*	?
